The record followed here is PubChem BioAssay.

Active and inactive are the calls of the source. Unless noted, no rule for the calls is given here.

The nature of test [1]: compounds binding Alexa647 anti-His antibody – biochemical, small-molecule microarray, 635 nm fluorescence, artefact control for SMM control protein annotation, primary screen (AID 1128).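 Also: score merges feature fluorescence with signal-to-noise for each printed compound spot.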 The conditions noted are these: higher = more signal.
The subject of test [2] is Human papillomavirus type 1a E7 protein (residues 1-88). Briefly: HPV1a E7 small-molecule binders, primary screen, biochemical, small-molecule microarray, residues 1-88, 635 nm (AID 1129). To be noted: small-molecule microarray binding, fluorescence 635 nm; higher = more signal.
The target in test [3] is Focal adhesion kinase 1 (Homo sapiens) (UniProt Q05397). The test is described as follows: PTK2 protein binding on printed compound slides – biochemical, small-molecule microarray, 635/667 nm fluorescence, BSA, DTT, primary screen (AID 1130).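 Also: composite of spot emission at 667 nm and signal to noise over triplicate slides.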 To be noted: 635 nm fluorescence, higher = more signal.
Test [4] deals with Fibrinogen (Alexa647-labelled). Briefly: Alexa647-fibrinogen binding to printed small molecules – biochemical, small-molecule microarray, 635/667 nm fluorescence, artefact control for SMM control-protein annotation, profiling panel (AID 1131).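 Also: z-score merges 667 nm fluorescence with per-spot signal-to-noise over triplicate slides.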 The conditions noted are these: fibrinogen-A647 binding fluorescence, higher = more signal.
In test [5] the target is Follistatin (Homo sapiens) (UniProt P19883). Briefly: FST protein binding to printed compounds – biochemical, small-molecule microarray, 635/667 nm fluorescence, primary screen (AID 1132). The conditions noted are these: 635 nm fluorescence, higher = more signal.
The target in test [6] is Fibroblast growth factor 2 (Homo sapiens) (UniProt P09038). Briefly: basic fibroblast growth factor binding to printed compounds – biochemical, small-molecule microarray, 635/667 nm fluorescence, primary screen (AID 1133). To be noted: FGF2, fluorescence 635/667, higher = more signal.
Test [7] is described as follows: JC-1 mitochondrial potential readout, lung cancer cells – cell-based, A549, JC-1 fluorescence, basal, 24 h, 100 nL, profiling panel (AID 1138).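 Also: A549 lung adenocarcinoma cells under basal conditions with no added stimulus; test concentration not given here.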 The conditions noted are these: higher = more signal.
The next test has as its system Lefty1. Briefly: Lefty1 protein binding to printed compounds – biochemical, small-molecule microarray, 635/667 nm fluorescence, primary screen (AID 1139). The conditions noted are these: fluorescence 635/667, higher = more signal.
The subject of test [8] is wheat germ agglutinin (Triticum aestivum), Alexa647-labelled. Briefly: Alexa647-WGA lectin binding to printed small molecules – biochemical, small-molecule microarray, 635/667 nm fluorescence, artefact control for SMM control-protein annotation, profiling panel (AID 1140).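 Also: score merges 667 nm feature emission with signal to noise over triplicate slides.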 The conditions noted are these: WGA-A647 binding, 635 nm fluorescence, higher = more signal.
For test [9], the target named is Luciferin 4-monooxygenase (Photinus pyralis) (UniProt P08659). The test is described as follows: inhibition of purified Photinus pyralis luciferase – biochemical, luminescence, purified enzyme, 2006 set, primary screen (AID 1141).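 Also: cell-free assay with purified firefly luciferase at 100 ng per well in PBS; test concentration not given here.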 The conditions noted are these: purified firefly luciferase, SteadyGlo luminescence, 30 min; higher = more signal, called active from +8 up or from −8 down.

For test [10], the system named is Wnt5a (protein binding on small-molecule microarray). Briefly: small molecules binding Wnt5a protein – biophysical, small-molecule microarray, 635/667 nm fluorescence, primary screen (AID 1142).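 Also: fluorescence read at 667 nm with signal to noise per printed feature.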 To be noted: 635 nm fluorescence, higher = more signal.
Test [11] in a line: ATP-based viability of Huh7 replicon cells – cell-based, CellTiter-Glo luminescence, basal, 48 h, cytotoxicity control for HCV replication inhibitor project, primary screen (AID 1143).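 Also: Huh7 hepatoma cells carrying a hepatitis C replication reporter with no stimulus; test concentration not given here.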 To be noted: higher = more signal, called active from +8 up or from −8 down. (In antiviral work, replicon cells carry a viral genome segment that copies itself.)
Test [12] in a line: Pseudomonas biofilm growth suppression – PAO1 strain, BacTiter-Glo luminescence, LB-PBS, primary screen (AID 1144). To be noted: P. aeruginosa PAO1 biofilm, 12 h, higher = more signal.
The nature of test [13]: basal CRE-LacZ reporter activity in PC12 – cell-based, unstimulated, primary screen (AID 1145). To be noted: no forskolin, luminescence, 4.5 h, higher = more signal, called active from +8 up or from −8 down.
Test [14] in a line: forskolin-driven CRE-LacZ activity in PC12 – cell-based, CRE-LacZ reporter, forskolin-stimulated, primary screen (AID 1146).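 Also: PC12 cells with 6xCRE LacZ reporter stimulated by forskolin 10 µM; beta-galactosidase reporter signal reflecting CREB driven transcription.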 To be noted: luminescence, 4.5 h, higher = more signal, called active from +8 up or from −8 down.
Test [15] concerns the target Streptavidin (Streptomyces avidinii) (UniProt P22629). The test is described as follows: compounds binding control protein streptavidin – biophysical, small-molecule microarray, 635/667 nm fluorescence, artefact control for SMM compound annotation, primary screen (AID 1147).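 Also: signal reflects streptavidin binding to arrayed compounds as a control protein.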 To be noted: higher = more signal.
Test [16] can be described thus: probe aInhba binding on compound microarray – biochemical, small-molecule microarray, 635/667 nm fluorescence, primary screen (AID 1148).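 Also: score merges 667nm spot fluorescence with signal-to-noise for antibody binding to printed compounds.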 The conditions noted are these: higher = more signal.
Test [17] deals with Torsin-1A (Homo sapiens) (UniProt O14656). Briefly: TOR1A wild-type binding on microarray – cell lysate, small-molecule microarray, lysate, 635/667 nm, primary screen (AID 1149). To be noted: COS7 hTOR1A-WT lysate, 635 nm fluorescence, higher = more signal.
The target is the same in test [18]. The test is described as follows: torsin A mutant lysate binding on microarrays – cell lysate, small-molecule microarray, COS7 lysate, 635/667 nm fluorescence, primary screen (AID 1150).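 Also: score pools 667 nm emission and signal to noise measuring lysate protein binding.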 The conditions noted are these: COS7 hTOR1A mutant lysate, 635 nm fluorescence, higher = more signal.
The subject of test [19] is Sonic hedgehog protein (Shh). Briefly: Sonic hedgehog microarray binding compounds – biochemical, small-molecule microarray, 635/667 nm fluorescence, primary screen (AID 1151).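 Also: Shh protein binding to compounds spotted on small-molecule microarray slides; score combines spot fluorescence intensity with signal-to-noise across triplicate slides.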 The conditions noted are these: 635 nm fluorescence, higher = more signal.

Luciferin 4-monooxygenase (Photinus pyralis), sequence (P08659 whole entry, looked up): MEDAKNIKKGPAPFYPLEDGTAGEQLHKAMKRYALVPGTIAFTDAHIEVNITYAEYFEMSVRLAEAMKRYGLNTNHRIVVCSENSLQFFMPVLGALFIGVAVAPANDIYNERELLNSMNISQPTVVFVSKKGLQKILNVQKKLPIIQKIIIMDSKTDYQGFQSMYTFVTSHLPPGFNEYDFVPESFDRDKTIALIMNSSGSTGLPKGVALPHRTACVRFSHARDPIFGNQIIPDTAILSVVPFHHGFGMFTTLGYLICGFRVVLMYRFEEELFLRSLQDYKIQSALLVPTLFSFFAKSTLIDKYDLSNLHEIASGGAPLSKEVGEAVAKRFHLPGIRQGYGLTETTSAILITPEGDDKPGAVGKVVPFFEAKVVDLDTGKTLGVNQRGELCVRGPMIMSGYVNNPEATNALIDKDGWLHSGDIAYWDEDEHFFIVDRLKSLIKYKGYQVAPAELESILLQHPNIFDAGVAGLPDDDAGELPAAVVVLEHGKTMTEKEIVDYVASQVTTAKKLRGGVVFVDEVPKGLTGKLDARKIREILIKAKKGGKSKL
Torsin-1A (Homo sapiens), sequence (O14656 whole entry, looked up): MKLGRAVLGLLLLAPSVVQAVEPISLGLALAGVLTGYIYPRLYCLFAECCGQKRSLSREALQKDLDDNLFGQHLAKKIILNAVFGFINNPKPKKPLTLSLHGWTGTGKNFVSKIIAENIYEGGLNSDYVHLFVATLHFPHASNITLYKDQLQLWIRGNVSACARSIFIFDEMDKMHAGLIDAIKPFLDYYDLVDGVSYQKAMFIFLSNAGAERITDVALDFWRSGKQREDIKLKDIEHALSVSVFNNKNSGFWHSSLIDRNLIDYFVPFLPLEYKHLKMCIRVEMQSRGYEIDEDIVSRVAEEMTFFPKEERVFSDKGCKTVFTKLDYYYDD
Fibroblast growth factor 2 (Homo sapiens), sequence (P09038 whole entry, looked up): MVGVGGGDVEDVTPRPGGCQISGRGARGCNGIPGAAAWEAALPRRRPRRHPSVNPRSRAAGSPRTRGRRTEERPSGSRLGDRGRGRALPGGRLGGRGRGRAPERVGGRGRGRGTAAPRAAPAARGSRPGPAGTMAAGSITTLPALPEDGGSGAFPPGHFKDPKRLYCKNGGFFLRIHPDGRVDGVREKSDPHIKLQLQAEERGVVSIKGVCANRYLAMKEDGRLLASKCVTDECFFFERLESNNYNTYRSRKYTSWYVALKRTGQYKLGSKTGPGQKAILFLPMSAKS
Focal adhesion kinase 1 (Homo sapiens), sequence (Q05397 whole entry, looked up): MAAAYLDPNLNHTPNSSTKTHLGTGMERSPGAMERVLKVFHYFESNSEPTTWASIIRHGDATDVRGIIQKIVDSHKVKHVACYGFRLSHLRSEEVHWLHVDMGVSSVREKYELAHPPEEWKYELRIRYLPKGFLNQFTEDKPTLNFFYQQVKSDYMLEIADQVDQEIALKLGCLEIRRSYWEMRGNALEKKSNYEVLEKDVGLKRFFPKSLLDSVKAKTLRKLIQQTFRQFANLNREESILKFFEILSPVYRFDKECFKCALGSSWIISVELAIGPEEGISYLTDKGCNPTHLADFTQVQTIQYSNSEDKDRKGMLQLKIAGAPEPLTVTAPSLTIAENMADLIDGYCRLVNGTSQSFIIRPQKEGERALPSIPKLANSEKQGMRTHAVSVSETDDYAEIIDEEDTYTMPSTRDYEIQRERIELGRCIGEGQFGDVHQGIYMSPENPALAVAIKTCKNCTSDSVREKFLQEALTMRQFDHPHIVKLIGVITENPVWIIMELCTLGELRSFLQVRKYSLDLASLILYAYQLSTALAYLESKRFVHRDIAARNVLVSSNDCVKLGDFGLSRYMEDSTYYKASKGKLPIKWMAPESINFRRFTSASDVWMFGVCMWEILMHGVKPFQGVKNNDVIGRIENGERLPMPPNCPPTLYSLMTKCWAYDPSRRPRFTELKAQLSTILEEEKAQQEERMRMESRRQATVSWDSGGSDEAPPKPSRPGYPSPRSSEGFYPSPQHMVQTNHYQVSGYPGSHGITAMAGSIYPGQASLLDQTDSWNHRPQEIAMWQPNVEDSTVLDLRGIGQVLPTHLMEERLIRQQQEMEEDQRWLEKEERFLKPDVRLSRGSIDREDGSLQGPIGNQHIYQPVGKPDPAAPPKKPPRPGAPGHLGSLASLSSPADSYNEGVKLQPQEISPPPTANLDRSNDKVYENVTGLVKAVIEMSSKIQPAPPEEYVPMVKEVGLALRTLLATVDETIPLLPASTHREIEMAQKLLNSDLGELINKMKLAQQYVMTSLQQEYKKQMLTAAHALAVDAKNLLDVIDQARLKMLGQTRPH
Follistatin (Homo sapiens), sequence (P19883 whole entry, looked up): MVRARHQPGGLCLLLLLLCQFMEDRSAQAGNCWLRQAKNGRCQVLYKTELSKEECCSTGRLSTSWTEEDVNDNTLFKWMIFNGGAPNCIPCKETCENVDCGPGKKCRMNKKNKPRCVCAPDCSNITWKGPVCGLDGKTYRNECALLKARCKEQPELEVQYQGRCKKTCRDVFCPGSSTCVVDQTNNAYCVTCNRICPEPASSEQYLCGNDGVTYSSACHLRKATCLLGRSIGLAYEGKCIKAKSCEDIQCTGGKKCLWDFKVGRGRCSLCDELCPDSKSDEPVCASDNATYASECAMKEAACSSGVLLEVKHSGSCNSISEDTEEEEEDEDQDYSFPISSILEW
Streptavidin (Streptomyces avidinii), sequence (P22629 whole entry, looked up): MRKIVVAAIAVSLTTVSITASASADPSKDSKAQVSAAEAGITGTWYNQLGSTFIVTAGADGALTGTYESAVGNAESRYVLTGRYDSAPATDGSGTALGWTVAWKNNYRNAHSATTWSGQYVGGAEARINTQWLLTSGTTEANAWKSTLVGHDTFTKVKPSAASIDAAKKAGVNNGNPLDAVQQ

For `COCCOC(=O)N1C(=O)[C@@]2(c3cc(C#CC4(O)CCCCCC4)ccc31)[C@H](c1ccc(OCCO)cc1)N1[C@H](c3ccccc3)[C@H](c3ccccc3)OC(=O)[C@H]1[C@@H]2C(=O)NC[C@H](O)c1ccccc1`, the composite z-score in test [1] turned out to be 1.67; in test [2], 1.21; in [3], 0.184; in [4], 0.946; in test [5], 1.15; in [6], 0.909. For the same molecule, the composite z-score in the test on Lefty1 stood at 0.907; in test [8], 0.784; in test [10], 0.524; in test [15] it was 0.246; in test [16], 0.0658; with Torsin-1A (Homo sapiens) [17], 0.225. Also, the composite z-score is 0.514 with Torsin-1A (Homo sapiens) [18] and 1.23 in test [19]. Also, the z-score in test [7] was -1.52; in test [9], -1.05 (inactive); in test [11], -5.42 (inactive); in test [12], -0.903 (inactive); in [13] it was -0.61 (inactive); in test [14], 0.753 (inactive).
`CC[C@@H](c1ccccc1)n1c(=O)n2n(c1=O)[C@H]1[C@H](O)[C@@H]3O[C@@H]3C(=NOCC=C(C)CCC=C(C)C)[C@H]1CC2`: the composite z-score in [1] stood at 0.592; in [2], 1.1; in test [3], 0.301; in [4], 0.417; in test [5], 0.708; in test [6], 0.55. Further, the composite z-score with Lefty1 is 1.25; in [8], 0.359; in test [10], 0.33; in [15], -0.124; in test [16] it was -0.0963; with Torsin-1A (Homo sapiens) [17], 0.216. Besides, the composite z-score was 0.366 with Torsin-1A (Homo sapiens) [18] and 1.88 in [19]. Besides, the z-score in test [7] is 0.0549; in test [9] it was -0.726 (inactive); in [11], -1.53 (inactive); in test [12], 0.0433 (inactive); in [13] it was 1.07 (inactive); in test [14], 0.889 (inactive).
For `C[C@@H]1CCC2C(=O)N(Cc3ccccc3)C[C@@H](O)CN2[C@H]1c1ccc(Br)cc1` (stereo not given in full), the composite z-score in [1] was 0.737; in [2] it was 0.0101; in test [3], -0.24; in [4] it was 0.909; in [5], 0.49; in test [6] it was 0.425. Moreover, the composite z-score in the test on Lefty1 was 0.399; in [8] it was 0.623; in test [10], -0.412; in test [15] it was 0.398; in test [16], -0.0719; with Torsin-1A (Homo sapiens) [17], 0.866. The values for the composite z-score (with Torsin-1A (Homo sapiens) [18]; in test [19]) were 1.42 and 0.228, respectively. Also, the z-score is 1.89 in test [7]; -1.86 (inactive) in test [9]; -2.02 (inactive) in test [11]; -1.54 (inactive) in test [12]; 2.28 (inactive) in [13]; -0.284 (inactive) in test [14].
Take `O=C1c2ccccc2[C@@]2(Cc3ccccc3N(C3CC3)C2=O)[C@H](c2ccc(CO)cc2)N1Cc1ccccc1C(F)(F)F`: the composite z-score in test [1] was 0.534; in test [2], -0.453; in test [3], 0.13; in test [4], -1.41; in [5], -1.41; in test [6] it was -1.09. In addition, the composite z-score in the test on Lefty1 was -1.32; in test [8], 0.286; in [10], -0.145; in test [15], -1.07; in [16], 0.21; with Torsin-1A (Homo sapiens) [17] it was -1.02. In addition, the composite z-score with Torsin-1A (Homo sapiens) [18] was -0.77; in [19] it was -0.537. Besides, the z-score was -0.511 in test [7]; 0.62 (inactive) in test [9]; -4.35 (inactive) in test [11]; -0.459 (inactive) in test [12]; -0.258 (inactive) in [13]; -0.0879 (inactive) in test [14].
As for `COc1ccc(O[C@H]2C=C[C@@H](c3ccccc3)O[C@@H]2COC(=O)N2CCCCC2)cc1`, the composite z-score in test [1] was -0.475; in [2], -1.23; in [3] it was -0.073; in test [4] it was -0.528; in test [5], 0.12; in test [6] it was 0.571. Besides, the composite z-score in the test on Lefty1 is 0.225; in test [8], -0.249; in test [10] it was -0.19; in test [15] it was -0.221; in test [16], -0.108; with Torsin-1A (Homo sapiens) [17] it was 0.205. Moreover, the composite z-score with Torsin-1A (Homo sapiens) [18] was determined as 0.125; in test [19], 0.147. Besides, the z-score in test [7] is -0.433; in test [9], 0.711 (inactive); in test [11], -0.259 (inactive); in test [12], 0.615 (inactive); in [13] it was 0.929 (inactive); in test [14] it was 0.197 (inactive).
